In PubChem BioAssay (NCATS):
Records with an inconclusive call do not appear. Unmarked numbers belong to inactive results. The source made the active and inactive calls. The call rests on the fitted dose curve; in most records, active means well fitted inhibition curve with a large enough effect; inconclusive means small, poorly fitted or top-dose-only effect; inactive means no such curve, though single readings can be large or run the other way.
On the % scale 0 is the no-effect control and ±100 the full control effect; potency means the concentration at half of the fitted maximal effect.

What follows are compounds tested against Glutaminase kidney isoform, mitochondrial (Homo sapiens) (UniProt O94925) (assay: qHTS for Inhibitors of Glutaminase (GLS): LOPAC Validation (AID 624146; further: nearly all actives have a fitted effect of over 60% in size;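 on activity change, negative = inhibition: glutamate product detected by oxidase and peroxidase coupled Amplex red fluorescence gain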)). Settings: glutaminase enzyme activity inhibition; series mostly up to 46.1 µM; activity change, negative = inhibition: at the top concentration.
Glutaminase kidney isoform, mitochondrial (Homo sapiens), sequence (O94925 whole entry, looked up, canonical isoform): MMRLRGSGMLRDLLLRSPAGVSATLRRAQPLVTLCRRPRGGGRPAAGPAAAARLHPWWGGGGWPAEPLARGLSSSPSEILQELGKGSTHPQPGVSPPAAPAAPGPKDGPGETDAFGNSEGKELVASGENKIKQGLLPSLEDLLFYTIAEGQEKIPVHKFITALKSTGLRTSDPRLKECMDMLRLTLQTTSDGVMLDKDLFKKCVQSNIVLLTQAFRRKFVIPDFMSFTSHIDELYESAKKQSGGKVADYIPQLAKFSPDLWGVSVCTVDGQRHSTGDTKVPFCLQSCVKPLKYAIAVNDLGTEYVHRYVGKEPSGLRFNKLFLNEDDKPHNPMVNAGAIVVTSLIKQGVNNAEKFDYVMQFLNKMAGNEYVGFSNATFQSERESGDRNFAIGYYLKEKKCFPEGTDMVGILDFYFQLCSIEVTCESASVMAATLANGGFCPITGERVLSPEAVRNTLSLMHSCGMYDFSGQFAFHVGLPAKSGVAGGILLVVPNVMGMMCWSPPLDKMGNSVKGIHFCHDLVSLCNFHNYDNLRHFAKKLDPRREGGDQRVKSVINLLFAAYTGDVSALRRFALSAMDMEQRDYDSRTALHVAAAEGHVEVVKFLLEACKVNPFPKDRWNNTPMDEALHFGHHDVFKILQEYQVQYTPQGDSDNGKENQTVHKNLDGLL
Text: Glutaminase (GLS) catalyzes the hydrolysis of glutamine into glutamate and ammonia. It plays a critical role in glutaminolysis, which is an important energy source for proliferating cells. It was shown that c-Myc, an oncogenic transcription factor known to regulate microRNAs and to stimulate cell proliferation, increases glutamine metabolism by stimulating the expression of GLS via direct suppression of miR23a and miR23b.
GLS is also thought to play a pathogenic role on HAD using a human HIV-1 infected macrophage system. […] GLS inhibition limits glutamate release and provides neuroprotection against HIV-1 infected macrophages.
The overall goal of this project is to identify small molecule inhibitors of GLS through quantitative high throughput screening (qHTS) of the MLSMR. A validated potent and selective inhibitor can be used as a tool molecule to further study the pharmacology of its target as well as explore its potential therapeutic application in cancer and inflammatory neurological disorders, such as HIV1-associated dementia (HAD) and multiple sclerosis.
NIH Chemical Genomics Center [NCGC]
NIH Molecular Libraries Probe Centers Network [MLPCN]
Assay Submitter (PI): Barbara S. Slusher, Johns Hopkins University
Three 3 uL of hKGA is dispensed into black well 1536-well plates in 45 mM KH2PO4 (pH 8.2), 0.02% Tween-20. Then 23 nL of compounds are added through pin tool transfer. To this, 1 uL of 1mM L-Glutamine and 1 uL of a solution of L-Glutamateoxidase, HRP, Amplex red are added. Plate is centrifuged for 25 sec before an initial fluorescence read is obtained on the ViewLux, after 30 min of RT incubation, the final read is taken on the ViewLux.
O=S(=O)(c1cccc2c(I)cccc12)N1CCCNCC1 was tested, and the “activity change, negative = inhibition” value was 258%. In the case of N.N.O=C(O)C1(C(=O)O)CCC1.[Pt], the “activity change, negative = inhibition” value was 2.63%. CCCC1(C)C(C#N)(C#N)C1(C#N)C#N was tested, and the “activity change, negative = inhibition” value was -6.13%. With CN(C)c1nc(N)c(C(=O)N=C(N)N)nc1Cl the “activity change, negative = inhibition” value was -17.7%. In the case of C=CC(=O)c1ccc(CCCCCC)cc1, the “activity change, negative = inhibition” value was -10.4%. In the case of Cc1cc2c(cc1Cl)N(C(=O)Nc1ccc(Oc3cccnc3C)nc1)CC2, the “activity change, negative = inhibition” value was -5.17%. With CNCC[C@H](Oc1ccc(C(F)(F)F)cc1)c1ccccc1 the “activity change, negative = inhibition” value was -2.13%. With NCCNC(=O)c1ncsc1-c1cccc(F)c1 the “activity change, negative = inhibition” value was -5.93%. In the case of COC1=C(OC)C(=O)c2ccccc2C1=O, the Potency was 10 µM (active). O=C(Nc1ccccc1)c1cc([N+](=O)[O-])ccc1Cl was tested, and the “activity change, negative = inhibition” value was 43.1%. With Cn1c(=O)c2[nH]c(-c3ccccc3)nc2n(C)c1=O the “activity change, negative = inhibition” value was -14.6%. In the case of N#C/C(=C\c1c[nH]c2ccccc12)C(=O)c1ccc(O)c(O)c1, the Potency was 1.12 µM (active). Nc1ncnc2c1c(I)cn2[C@@H]1C[C@H](N)[C@@H](O)[C@H]1O was tested, and the “activity change, negative = inhibition” value was -4.77%. N=C(N)SCCc1ccc(CCSC(=N)N)cc1 was tested, and the “activity change, negative = inhibition” value was -21.4%. COc1cccc(OC)c1OCCNCC1COc2ccccc2O1 (stereo not given) was tested, and the “activity change, negative = inhibition” value was -21.7%. With Nc1nc(Cl)nc2c1ncn2[C@@H]1O[C@H](COP(=O)(O)OP(=O)(O)OP(=O)(O)O)[C@@H](O)[C@H]1O the “activity change, negative = inhibition” value was -10.7%. O=[N+]([O-])c1ccc2c(c1)S(=O)(=O)C=C2 was tested, and the “activity change, negative = inhibition” value was -1.64%. With CCCCCCCCCCCCCCCC(=O)NCC(COP(=O)([O-])OCC[N+](C)(C)C)OCC (stereo not given) the “activity change, negative = inhibition” value was -12.5%. In the case of CCN(CC)c1ncnc2c1ncn2[C@@H]1O[C@H](COP(=O)(O)OP(=O)(O)C(Br)(Br)P(=O)(O)O)[C@@H](O)[C@H]1O, the “activity change, negative = inhibition” value was 73%. With O=Nc1ccc2oc(=O)ccc2c1 the Potency was 10 µM (active). In the case of C[N+]1(C)C2CC(OC(=O)[C@H](CO)c3ccccc3)CC1C1OC12 (stereo not given in full), the Potency was “inactive”. In the case of O=C(/C=C/c1ccc(O)cc1)c1ccc(O)cc1O, the Potency was 10 µM (active). For OC[C@H]1O[C@@H](n2cnc3c(Nc4ccccc4)ncnc32)[C@H](O)[C@@H]1O, the “activity change, negative = inhibition” value was 37.6%. For CN(C)C(N)=NCCC[C@H](N)C(=O)O, the “activity change, negative = inhibition” value was 0.577%. CCN1/C(=C/C(C)=O)Sc2ccc(OC)cc21 was tested, and the “activity change, negative = inhibition” value was -14.3%. In the case of O=C(c1cc(O)c(O)c([N+](=O)[O-])c1)c1ccccc1F, the Potency was 4.47 µM (active). With Cn1cc(C2=C(c3ccc(Cl)cc3Cl)C(=O)NC2=O)c2ccccc21 the “activity change, negative = inhibition” value was -31.5%. For O=[N+]([O-])c1ccc(CSc2ncnc3c2ncn3[C@@H]2O[C@H](CO)[C@@H](O)[C@H]2O)cc1, the “activity change, negative = inhibition” value was -10.4%. For O=C1O/C(=C/Br)CCC1c1cccc2ccccc12 (stereo not given), the “activity change, negative = inhibition” value was 26%. In the case of CC(C)CC(NP(=O)(O)O[C@@H]1O[C@@H](C)[C@H](O)[C@@H](O)[C@H]1O)C(=O)NC(Cc1c[nH]c2ccccc12)C(=O)O (stereo not given in full), the “activity change, negative = inhibition” value was -2.59%. For O=C(O)CCCC[C@@H]1CCSS1, the “activity change, negative = inhibition” value was -14.5%. For NS(=O)(=O)C#Cc1ccccc1, the “activity change, negative = inhibition” value was -6.15%. C=C[C@@H]1CN2CC[C@@H]1C[C@H]2[C@H](O)c1ccnc2ccc(OC)cc12 was tested, and the “activity change, negative = inhibition” value was 9%. Cc1ccc(C(=O)O[C@H](C(=O)O)[C@@H](OC(=O)c2ccc(C)cc2)C(=O)O)cc1 (tested in a mixture with another compound) was tested, and the “activity change, negative = inhibition” value was 7.31%. In the case of Fc1ccc(C(OCCCc2cnc[nH]2)c2ccc(F)cc2)cc1, the “activity change, negative = inhibition” value was -18.4%. CC(N)C(=O)OC(C)(C)Cc1ccc(Cl)cc1 (stereo not given) was tested, and the “activity change, negative = inhibition” value was -4.17%. COc1ccc2c(c1)CCC1C2CC[C@@]2(C)C1CC[C@@H]2NCCCCCCN1C(=O)CCC1=O (stereo not given in full) was tested, and the “activity change, negative = inhibition” value was 21.2%. In the case of O=C(O)c1cc(=O)c2c(Cl)cc(Cl)cc2[nH]1, the “activity change, negative = inhibition” value was 7.62%. With CC(C)NC[C@H](O)COc1cccc2[nH]ccc12 the “activity change, negative = inhibition” value was -21.7%. For CN1CCc2ccccc2Cc2[nH]c3ccccc3c2CC1, the Potency was 8.91 µM (active).
